This note sets out measurements from PubChem BioAssay (NCI).

The panel holds about 79,000 compounds, 15% with a hit somewhere; the sample as a whole holds those more often. Values without a mark were called inactive. Activity calls are given as the source filed them. No stated cut-off is given here; in the data, active means growth inhibition above about 70%; inactive means the rest.

Test [1] is described as follows: NCI Yeast Anticancer Drug Screen. Data for the rad50 strain (AID 155).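 Further: 0% = growth of vehicle-only cultures of the same strain.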 Conditions: S. cerevisiae rad50 strain growth inhibition, hits give high values; at 50.0 µM unless noted. In a few lines: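 Genetically altered yeast (DNA repair pathway); compound treatment; growth inhibition vs vehicle ctrl.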
Test [2] is described as follows: NCI Yeast Anticancer Drug Screen. Data for the mec2-1 strain (AID 157). Conditions: S. cerevisiae mec2-1 strain, hits give high values; at 50.0 µM unless noted. In a few lines:
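Mutant yeast (mec2-1) grown with compound; growth inhibition relative to vehicle control reported.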

A short description of test [3]: NCI Yeast Anticancer Drug Screen. Data for the sgs1 mgt1 strain (AID 161).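 Further: 0% = growth of cultures given vehicle only.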 Conditions: S. cerevisiae sgs1 mgt1 strain, hits give high values; at 50.0 µM unless noted. The essentials: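 Percent growth inhibition was derived by comparing compound-exposed mutant yeast with vehicle-exposed cultures. The strain carries alterations in DNA damage repair.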
Test [4] in a line: NCI Yeast Anticancer Drug Screen. Data for the cln2 rad14 strain (AID 165).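 Further: 0% = growth equal to vehicle treated cultures.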 Conditions: S. cerevisiae cln2 rad14 strain, hits give high values; at 50.0 µM unless noted. In a few lines:
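Readout is yeast growth inhibition versus vehicle-treated controls, using a strain with cln2 and rad14 alterations exposed to compound.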

The nature of test [5]: NCI Yeast Anticancer Drug Screen. Data for the bub3 strain (AID 167). Conditions: S. cerevisiae bub3 mutant strain, hits give high values; at 50.0 µM unless noted. In a few lines: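 Yeast carrying a defined mutation is treated with each compound, and growth is compared with that of vehicle-exposed cells to give inhibition.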
Test [6] in a line: NCI Yeast Anticancer Drug Screen. Data for the mlh1 rad18 strain (AID 175). Conditions: S. cerevisiae mlh1 rad18 strain growth inhibition, hits give high values; at 50.0 µM unless noted. The essentials:
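Genetically defined yeast (DNA repair-deficient) exposed to compounds; growth inhibition determined relative to vehicle.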

As for `O=C(O)CCCC1CCC(=O)CC1`, the growth inhibition in test [1] is -0.4%; in test [2], -7.55%; in test [3], -8.1%; in test [4], -24.4%; in test [5], 0.5%; in test [6], 3.35%.

As for `O=C(NCCCCCSC(=O)c1ccccc1)c1ccccc1`, the growth inhibition in test [1] is -0.35%; in test [2], 4.6%; in test [3], 7.95%; in test [4], 13.8%; in test [5] it was 15.7%; in test [6], -4%.

Turning to `Nc1cc2c(cc1[N+](=O)[O-])-c1ccc(Cl)cc1C2=O`, the growth inhibition in test [1] was 58.5%; in test [2] it was -2.45%; in test [3], 1.45%; in test [4], 7.5%; in test [5], -1.95%; in test [6] it was 41.2%.

Take `S=c1[nH]nc(-c2n[nH]c3ccccc23)o1`: the growth inhibition in test [1] was 3.3%; in test [2], 3.6%; in test [3] it was 5.9%; in test [4], -51.3%; in test [5], -3%; in test [6] it was 1.25%.

Turning to `NC1CC(=O)c2ccccc21` (stereo unspecified), the growth inhibition in test [1] was 15.2%; in test [2], 4.8%; in test [3] it was -5%; in test [4] it was 8.95%; in test [5] it was 2.75%; in test [6], -37.6%.

Regarding `COc1ccc2c(O)c(Oc3ccccc3)c(=O)oc2c1`, the growth inhibition in test [1] was 0.5%; in test [2], 5%; in test [3] it was 4.25%; in test [4] it was 30.9%; in test [5], 15.3%; in test [6], 13.1%.

Turning to `C=C(C)[C@H]1C=C[C@@H](OC(=O)c2cccnc2)[C@@]23CO[C@@](C)([C@H](OC(=O)c4cccnc4)[C@@]4(OC(C)=O)C[C@H](C)[C@H](OCCC)[C@@H]4[C@H]2OC(C)=O)[C@H]13`, the growth inhibition is -11.2% in test [1]; -6.1% in test [2]; 27.4% in test [3]; 35.4% in test [4]; 22.6% in test [5]; 79.8% (active) in test [6].

Turning to `CCOC(=O)C(CC(C)C)NC(=O)c1c2nc3c(C(=O)NC(CC(C)C)C(=O)OCC)cc(NC(C)=O)c(C)c3oc-2c(C)c(=O)c1N` (stereo unspecified), the growth inhibition in test [1] is 8.4%; in test [2] it was 34.5%; in test [3] it was 34.6%; in test [4], -4.95%; in test [5], -6.5%; in test [6] it was 48.8%.

`CC(C)=Nn1cnc2c1NC(C)(C)N=C2C(N)=O`: the growth inhibition in test [1] was -18.8%; in test [2], -17.2%; in test [3], -12.2%; in test [4] it was 7.85%; in test [5] it was 14.8%; in test [6], -15.6%.

`N=C(N)c1ccc(NC(=S)Nc2ccc(C(=N)N)cc2)cc1`: the growth inhibition in test [1] is 43.1%; in test [2] it was 21.3%; in test [3], 32.1%; in test [4] it was 7.35%; in test [5] it was 16.4%; in test [6], 31.8%.

As for `COc1ccccc1C(=O)N/N=C/c1cccc([N+](=O)[O-])c1`, the growth inhibition was -2.15% in test [1]; 3.1% in test [2]; 13.7% in test [3]; -11.7% in test [4]; 29.1% in test [5]; 4.75% in test [6].

`Nc1ccc(N=Nc2c(S(=O)(=O)O)cc3ccccc3c2S(=O)(=O)O)cc1`: the growth inhibition is -23% in test [1]; -30.4% in test [2]; -38.2% in test [3]; -18.3% in test [4]; -46.5% in test [5]; -27.6% in test [6].

As to `O=C(NCCS)C(=O)NCCS`, the growth inhibition in test [1] was -1.55%; in test [2], 7.9%; in test [3], 3.65%; in test [4], 9.7%; in test [5], -12.7%; in test [6], -10.2%.

Consider `Nc1ccc(S(=O)[O-])cc1.Nc1ccc(S(=O)[O-])cc1.[Zn+2]`, for which the growth inhibition in test [1] is -19.2%; in test [2], -19.9%; in test [3] it was -6.15%; in test [4] it was -26.5%; in test [5] it was 1%; in test [6], -15.6%.

In the case of `CCCCCCCCCCCC[N+](C)(C)C(C)Cc1ccccc1` (stereo unspecified), the growth inhibition in test [1] was 99.3% (active); in test [2], 99.5% (active); in test [3], 89.8% (active); in test [4], 99.4% (active); in test [5] it was 99.2% (active); in test [6] it was 99.3% (active).

Regarding `O=C(O)c1ccc(NCn2c(=S)sc3ccccc32)cc1`, the growth inhibition is 6.45% in test [1]; 3% in test [2]; 52% in test [3]; 26.9% in test [4]; 11.8% in test [5]; 11.1% in test [6].

In the case of `O=C(O)C[N-]CC(=O)O.OO.[O]=[V]`, the growth inhibition was -16.9% in test [1]; 1.5% in test [2]; -1.7% in test [3]; -30.7% in test [4]; 3.75% in test [5]; 3.55% in test [6].

As for `Cc1ccnc(NCCCNc2nccc(C)n2)n1`, the growth inhibition in test [1] is 22.6%; in test [2], -1.4%; in test [3], 14.1%; in test [4], 36.8%; in test [5], 5.2%; in test [6], 22.3%.

On to `C=C(COc1ccc(OC)cc1)C(C)(C)C`, for which the growth inhibition in test [1] was 18.9%; in test [2] it was 13.3%; in test [3], -17.4%; in test [4], -14.4%; in test [5], 14.7%; in test [6] it was -19.5%.

For `CCCCN(CCCC)C(=O)C(=O)C(C(=O)c1ccc(OC)cc1)c1ccc(OC)cc1` (stereo unspecified), the growth inhibition in test [1] was -8.95%; in test [2], -1.5%; in test [3] it was -11.8%; in test [4], -10.3%; in test [5], 14.1%; in test [6], -3.95%.

On to `Clc1ccc2[nH]c3c(c2c1)CCCC3`, for which the growth inhibition is 10.7% in test [1]; 0.45% in test [2]; 28.4% in test [3]; 1.6% in test [4]; 2.55% in test [5]; 28.8% in test [6].
